{
  "source": "the OligoGym collection",
  "data": [
    {"biological_target": "NRN1", "test": "pooled miR-30 sensor sort-seq; sequence = guide strand", "conditions": "shRNA", "values": [
      {"sequence": "TTGGATGTTGAGGTTTTTGGAT", "sensor-assay potency score (higher = more potent)": -0.637},
      {"sequence": "TTGAAGACCGCATCGCACTTGC", "sensor-assay potency score (higher = more potent)": 0.325},
      {"sequence": "TTGTCGTCCAGGCCCTGCGGGT", "sensor-assay potency score (higher = more potent)": -1.62},
      {"sequence": "TGATGTTCGTCTTGTCGTCCAG", "sensor-assay potency score (higher = more potent)": -0.489},
      {"sequence": "TCGTCTTGTCGTCCAGGCCCTG", "sensor-assay potency score (higher = more potent)": -1.79},
      {"sequence": "TTGATGTTCGTCTTGTCGTCCA", "sensor-assay potency score (higher = more potent)": 0.18},
      {"sequence": "TCTTGATGTTCGTCTTGTCGTC", "sensor-assay potency score (higher = more potent)": -0.712},
      {"sequence": "TTCGTCTTGTCGTCCAGGCCCT", "sensor-assay potency score (higher = more potent)": -0.542},
      {"sequence": "TCAGTGAAATATATCTGCCGTT", "sensor-assay potency score (higher = more potent)": -1},
      {"sequence": "TTCTTTTCTCAGTTTATCCCAC", "sensor-assay potency score (higher = more potent)": -0.535},
      {"sequence": "ATCAGTGAAATATATCTGCCGT", "sensor-assay potency score (higher = more potent)": -0.0404},
      {"sequence": "TTATCCCACATATCTTTCGCCC", "sensor-assay potency score (higher = more potent)": -1.13}
    ]},
    {"biological_target": "NRTN", "test": "pooled miR-30 sensor sort-seq; sequence = guide strand", "conditions": "shRNA", "values": [
      {"sequence": "TCGTCCTCGTAGGCCGTCGGGC", "sensor-assay potency score (higher = more potent)": -1.36},
      {"sequence": "ATGGACAGCACGGAGCTGCAGA", "sensor-assay potency score (higher = more potent)": -1.37},
      {"sequence": "TAGCGGAACAGCACCGTCTCGT", "sensor-assay potency score (higher = more potent)": -0.209},
      {"sequence": "TCCTCGTAGGCCGTCGGGCGGC", "sensor-assay potency score (higher = more potent)": -1.9},
      {"sequence": "TCGTCGCAGCCCGAGGTCGTAG", "sensor-assay potency score (higher = more potent)": -1.65},
      {"sequence": "TCTCAGTACAGTTATCGCGAGA", "sensor-assay potency score (higher = more potent)": -1.15},
      {"sequence": "TGGCGCAGTCGTCGCAGCCCGA", "sensor-assay potency score (higher = more potent)": -1.96},
      {"sequence": "AACAGCACCGTCTCGTCGGACG", "sensor-assay potency score (higher = more potent)": -1.59},
      {"sequence": "TGCACCGTGTGGTAGCGGCTGT", "sensor-assay potency score (higher = more potent)": -1.01},
      {"sequence": "TATCTCAGTACAGTTATCGCGA", "sensor-assay potency score (higher = more potent)": 0.0428}
    ]},
    {"biological_target": "NRXN1", "test": "pooled miR-30 sensor sort-seq; sequence = guide strand", "conditions": "shRNA", "values": [
      {"sequence": "TAAAGATATATGTCGTCCCAGG", "sensor-assay potency score (higher = more potent)": -1.02},
      {"sequence": "TTTGTGTCAATCTTTACAGTGT", "sensor-assay potency score (higher = more potent)": 0.163},
      {"sequence": "TATTTTTATATACAACCTCTTT", "sensor-assay potency score (higher = more potent)": -1.15},
      {"sequence": "TAGAATTAATCCATCTAGGGAT", "sensor-assay potency score (higher = more potent)": -0.432},
      {"sequence": "TAAGTTTATATTATGTCTCAGA", "sensor-assay potency score (higher = more potent)": -0.557},
      {"sequence": "TTGAACTTCAGCCATTTGCCGG", "sensor-assay potency score (higher = more potent)": -0.927},
      {"sequence": "TATCATTGAGGTTATAGCCAGC", "sensor-assay potency score (higher = more potent)": -0.792},
      {"sequence": "TTTTGAGACAAGTCGTAGCAGA", "sensor-assay potency score (higher = more potent)": -0.143},
      {"sequence": "ATTGTTGCAAGCACACACCTTG", "sensor-assay potency score (higher = more potent)": -0.22},
      {"sequence": "AAGATTGACATAATCAGCCGAT", "sensor-assay potency score (higher = more potent)": 0.46},
      {"sequence": "TTTCTTTAGCTACTCCTCCTAT", "sensor-assay potency score (higher = more potent)": -0.523},
      {"sequence": "TATTTCTATACAAGTGTCCATT", "sensor-assay potency score (higher = more potent)": -1.16}
    ]},
    {"biological_target": "NT5C3L", "test": "pooled miR-30 sensor sort-seq; sequence = guide strand", "conditions": "shRNA", "values": [
      {"sequence": "TGGAACACTTTCATCTGTCGGA", "sensor-assay potency score (higher = more potent)": -0.0202},
      {"sequence": "TCAGAAATCACCTGTAACCGGT", "sensor-assay potency score (higher = more potent)": -0.094},
      {"sequence": "AAACTTCTGAATCTTCTGCTGA", "sensor-assay potency score (higher = more potent)": -0.000526},
      {"sequence": "ATTGGACTCTCTAACCACCTGG", "sensor-assay potency score (higher = more potent)": 0.547},
      {"sequence": "TAGCCCGTTGACCACATCCAGA", "sensor-assay potency score (higher = more potent)": -1.7},
      {"sequence": "TTTCCATTATATGCAAACCTGC", "sensor-assay potency score (higher = more potent)": -1.3}
    ]}
  ]
}
